In PubChem BioAssay (NCATS):
Results filed as inconclusive are left out. Activity calls are given as the source filed them. The call rests on the fitted dose curve; in most records, active means well fitted inhibition curve with a large enough effect; inconclusive means small, poorly fitted or top-dose-only effect; inactive means no such curve, though single readings can be large or run the other way.

biological target: Retinaldehyde dehydrogenase 3 (Homo sapiens) (UniProt P47895); assay: qHTS for Inhibitors of the Aldehyde Dehydrogenase Family (ALDH1A3) Confirmatory screens (AID 2061311); details: ALDH inhibition qHTS; series mostly up to 46 µM; activity change, negative = inhibition: at the top concentration; further: nearly all actives have a fitted effect of over 60% in size
On the % scale 0 is the no-effect control and ±100 the full control effect; potency means the concentration at half of the fitted maximal effect.

Q: Which Potency does the source give for CCC(=O)NC(C)c1cc(Cl)c2ccccc2c1O (configuration not stated) here?
A: 12.7 µM (active)

Q: Which “activity change, negative = inhibition” value does the source give for COc1ccc(NC(=O)N2CCC(CC(=O)NCc3ccccc3)C2)cc1OC (configuration not stated) here?
A: -9.78% (inactive)

Q: How did the “activity change, negative = inhibition” value turn out when O=C(C#Cc1ccccc1)NC1CCCc2c1cnn2-c1ccc(F)cc1F (configuration not stated) was run?
A: -9.82% (inactive)

Q: With Cc1cccc(-c2ccc(CN)cc2)c1 as the compound, how does the “activity change, negative = inhibition” value read?
A: 3.83% (inactive)

Q: For Oc1cc(-c2cccnc2)cc2cccnc12, which Potency is on record?
A: 4.49 µM (active)

Q: How did the “activity change, negative = inhibition” value turn out when O=C(CN1CCN(c2ccc(Cl)cc2)CC1)Nc1ccc(F)c(F)c1 was run?
A: -33% (inactive)

Q: How did the “outcome” value turn out when COCCn1c(CNC(=O)c2cc([N+](=O)[O-])ccc2Cl)nc2cccnc21 was run?
A: inactive

Q: Which “activity change, negative = inhibition” value does the source give for CCc1ccc(O)c(C(=O)c2cnc3cc(-c4ccc(C)cc4)nn3c2)c1 here?
A: -27.7% (inactive)

Q: For O=C(Cn1cnc2onc(-c3ccc(Cl)cc3)c2c1=O)Nc1ccc(F)cc1, which “activity change, negative = inhibition” value is on record?
A: -20.8% (inactive)

Q: For O=C(Nc1ccc([C@@H](O)[C@H]2COCC(=O)N2CCCc2ccccc2)cc1)C1CCC1, which “activity change, negative = inhibition” value is on record?
A: -42.5% (inactive)

Q: With Cc1cc(C)n2nc(SCC(=O)Nc3ccccc3C)nc2n1 as the compound, how does the “activity change, negative = inhibition” value read?
A: -41.6% (inactive)

Q: With CC[C@H]1CN(C(=O)Nc2cccc(OC)c2)CC[C@H]1CC(=O)NCc1ccccc1 as the compound, how does the “activity change, negative = inhibition” value read?
A: -53.1% (inactive)

Q: How did the “activity change, negative = inhibition” value turn out when COCCOc1ccc(C(=O)N[C@@H]2CN(C(=O)NCc3ccccc3)CCC[C@H]2O)cc1 was run?
A: 1.57% (inactive)

Q: For COc1ccc(-c2nc3ccccc3c(=O)n2Cc2ccccc2)cc1OCc1ccc(NC(C)=O)cc1, which Potency is on record?
A: 22.5 µM (active)

Q: How did the “activity change, negative = inhibition” value turn out when O=C(NCc1ccc(F)cc1)c1nc(-c2ccc(Cl)nc2)c2cnccn12 was run?
A: -11.7% (inactive)

Q: For CCOc1ccc(CCNC(=O)c2cc3sccc3n2CC)cc1OCC, which “activity change, negative = inhibition” value is on record?
A: -29% (inactive)

Q: With O=C(CCS(=O)(=O)c1cccc2nonc12)Nc1ccc(F)cc1F as the compound, how does the “activity change, negative = inhibition” value read?
A: -34.9% (inactive)
